# Source: PubChem BioAssay
# Rin1-Abl PPI inh = inhibitors of human Rin1-Abl protein interaction; AID 588664; inhibition, % at 7.35 µM; TR-FRET Rin1/Abl binding, biochemical; P00519+Q13671; actives 0.4% (n = 360,000); in the data active means inhibition above about 5%, passing the limit was not always enough
# UHRF1 MBD2 ctr = blocks human UHRF1 binding to methylated DNA; UHRF1 binding to methylated oligo, TR-FRET; actives 0.75% (n = 370,000); inhibition, % at 4.4 µM; in the data active means inhibition above about 21%;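 further: UHRF1 SRA domain binding a hemimethylated CpG hairpin DNA probe; 0% = median of test compound wells and 100% = reference inhibitor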
# TCR-CD3 inh = inhibitors of human TCR-CD3 interaction; TAMRA-labeled TCR probe fluorescence, biochemical; AID 651800; inhibition, % at 9.4 µM; actives 0.37% (n = 360,000);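 further: recombinant mutant TCR 2C K166C tagged with TAMRA read by polarization; 0% = receptor in buffer alone and 100% = receptor with positive control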
# MBD2 DNA inh = MBD2-methylated oligo binding inhibition | Q9UBB5 | TR-FRET, MBD2 binding to methylated oligonucleotide | inhibition, % at 4.4 µM | actives 0.31% (n = 370,000) | AID 686964; in the data active means inhibition above about 13%
# Target sequence (Q9UBB5 whole entry, looked up): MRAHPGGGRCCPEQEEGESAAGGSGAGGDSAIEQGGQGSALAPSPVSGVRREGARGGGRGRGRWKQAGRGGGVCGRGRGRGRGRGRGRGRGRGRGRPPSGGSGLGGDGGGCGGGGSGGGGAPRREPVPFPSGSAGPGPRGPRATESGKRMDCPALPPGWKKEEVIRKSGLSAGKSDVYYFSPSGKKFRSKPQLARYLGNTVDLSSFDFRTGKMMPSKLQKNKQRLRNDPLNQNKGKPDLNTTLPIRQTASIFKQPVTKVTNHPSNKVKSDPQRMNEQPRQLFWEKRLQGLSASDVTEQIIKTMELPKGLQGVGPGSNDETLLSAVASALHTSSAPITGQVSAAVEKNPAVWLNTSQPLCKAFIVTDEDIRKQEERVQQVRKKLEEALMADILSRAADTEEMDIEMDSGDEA
# LEDGF integ inh = blocks HIV-1 LEDGF/p75-dependent DNA integration. TR-FRET IN-LEDGF/p75 DNA integration, Eu/Cy5. inhibition, % at 3.7 µM. actives 0.64% (n = 370,000);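 active means inhibition above the screen-wide mean plus 3 SD, cut at about 13% in these data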;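 further: signal is the Cy5 over europium emission ratio at 671 and 618 nm; 0% = plate median of compound wells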
# BSA TAMRA ctr = BSA probe counter-screen for TCR-CD3 inhibitors; inhibition, % at 9.4 µM; shares compounds with TCR-CD3 inh; TAMRA-labeled BSA probe fluorescence counterscreen; actives 10% (n = 1,200); in the data active means inhibition above about 23%;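 further: 0% = buffer low control and 100% = reference high control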
# TCR-CD3 inh conf = TCR-CD3 interaction inhibition, confirmation; shares compounds with TCR-CD3 inh; TAMRA-labeled TCR probe fluorescence binding assay; inhibition, % at 9.4 µM; actives 48% (n = 1,200)
# * marks the source's active call; other numbers are inactive results; . = not tested or not shown; + = active, no number. Sampled rows, rich in hits. Any-hit rate of the full collection: about 2%. Unless noted, no stated cut-off is given here; in the data, active means inhibition above about 19%; inactive means the rest.
SMILES,Rin1-Abl PPI inh,UHRF1 MBD2 ctr,TCR-CD3 inh,MBD2 DNA inh,LEDGF integ inh,BSA TAMRA ctr,TCR-CD3 inh conf
Cc1ccc(/C=C2\SC(=S)N(CCCC(=O)NNC(=O)c3ccccc3O)C2=O)cc1,-1.2,-2.4,33.3*,-7.5,4.1,-3.5,21.8*
CC(C)C[C@H]1COc2cccc(N3CCC[C@H]3CO)c2S(=O)(=O)N1,.,1.2,4.8,-5.1,-1.2,.,.
C=CCNC(=S)NNC(=O)c1cccn(Cc2ccc(Cl)cc2Cl)c1=O,-3.4,-4.2,19.8*,-5.6,-0.8,-9.4,14.4
CCNC(=S)NNC(=O)c1cccn(Cc2ccc(Cl)cc2Cl)c1=O,-2.8,-2.6,20.1*,2.6,0.6,1.9,17.0
Cc1ccc(C2CC(=O)C=C(NCC(C)C)C2)cc1 (stereo not drawn),0.3,0.2,10.1,-2.5,-2.4,.,.
COc1ccc(NC(=O)NNC(=O)c2ccc3ccccc3c2O)c(OC)c1,-2.2,-0.1,42.0*,-0.1,-0.5,-13.7,31.3*
O=C(NNC(=S)NC1CCCCC1)c1ccccc1O,-1.1,-1.7,52.5*,-0.5,-1.0,-2.9,29.1*
CN(C(=O)/C=C/c1ccc2c(c1)OCO2)c1ccccc1,-2.9,14.7,-4.9,6.7,-5.5,.,.
C/C(=N\NC(=O)c1ccc(NS(=O)(=O)c2cccs2)cc1)c1ccc(O)cc1O,-2.8,1.9,19.3*,-3.1,-1.8,-11.7,19.8*
CC(C)(C)n1ncc2c(=O)n(Cc3cccc(Cn4cnc5c(cnn5C(C)(C)C)c4=O)c3F)cnc21,-1.1,-1.6,3.9,-0.8,3.3,.,.
Cc1nn2c(-c3cccc(NC(=O)c4ccco4)c3)nnc2c2ccccc12,-2.3,-7.7,19.6*,0.4,0.4,0.3,8.6
CO[C@@]12[C@H](COC(N)=O)C3=C(C(=O)C(C)=C(N)C3=O)N1C[C@@H]1N[C@@H]12,-5.2,4.5,-3.8,-0.2,0.8,.,.
O=C(O)C1Nc2c(O)cc(Cl)c([N+](=O)[O-])c2C2C=CCC12 (stereo not drawn),14.3*,92.5*,91.0*,63.4*,71.8*,-18.7,50.6*
CC1CCc2c(C(=O)OCC(=O)Nc3cccc(S(=O)(=O)N4CCCCCC4)c3)csc2C1 (stereo not drawn),-2.2,-3.7,32.1*,-0.9,-4.4,3.1,6.6
CN(Cc1ccccc1)C(=O)c1ccc2sc([C@H]3C[C@H](O)[C@@H](CO)O3)nc2c1,0.3,2.5,-4.9,1.8,-2.0,.,.
O=C(NC(Cc1ccccc1)C(=O)O)/C(=C/c1ccco1)NC(=O)c1cccc([N+](=O)[O-])c1 (stereo not drawn),-3.6,20.6,-7.7,11.2,-0.5,.,.
COc1ccc(C)cc1NC(=O)NNC(=O)c1cc2ccccc2cc1O,0.7,-2.4,22.5*,1.3,-5.0,-2.4,25.9*
CC(C)[C@H](NC(=O)OC(C)(C)C)c1cc(C(=O)N[C@@H](C)c2ccccc2)c(N)s1,.,-0.6,-6.4,8.9,-1.6,.,.
CCCn1c(N)c(N(CCOC)C(=O)c2cccc(S(=O)(=O)N3CCCc4ccccc43)c2)c(=O)[nH]c1=O,-1.1,-0.5,-5.2,3.1,-1.5,.,.
Cc1cccc(/N=C/c2c(O)[nH]c3ccccc23)n1,-1.5,-1.1,-7.0,-2.8,-4.8,.,.
O=C(NCc1ccccc1)C(c1ccccc1)n1c(C2CC2)nc2ccccc21 (stereo not drawn),.,2.4,0.2,2.7,-2.0,.,.
COCCCNc1c2c3c(cccc3[nH]c1=O)C(=O)c1ccccc1-2,-97.1,-150.4,172.0*,-46.6,1.1,+,185.1*
Cc1ccc(S(=O)(=O)N2CCC(C(=O)N3CCCCCCC3)CC2)cc1C,0.1,8.5,-7.0,7.8,4.4,.,.
COc1cccc(/C=C2/SC(=S)N(CC(=O)NNC(=O)c3ccccc3O)C2=O)c1,1.3,1.3,25.3*,-5.9,1.6,-6.3,46.1*
Cc1cc(C)c(C)c(S(=O)(=O)N2CCC(C(=O)NNC(=O)c3ccccc3O)CC2)c1C,-1.1,1.2,32.0*,-3.8,-2.0,-5.8,21.6*
SMILES,Rin1-Abl PPI inh,UHRF1 MBD2 ctr,TCR-CD3 inh,MBD2 DNA inh,LEDGF integ inh,BSA TAMRA ctr,TCR-CD3 inh conf
O=[N+]([O-])c1cc(Cl)cc(/C=N/NC(=S)Nc2ccc(S(=O)(=O)N3CCOCC3)cc2)c1O,-2.8,-14.9,42.1*,-6.0,2.0,-4.6,43.4*
COc1cccc(/C=N/NC(=O)C(=O)N/N=C/c2cccc(OC)c2O)c1O,4.6,-1.5,20.5*,-3.8,1.5,-8.4,18.5
O=C(CCNC(=O)C1CCN(S(=O)(=O)c2ccc(F)cc2)CC1)Nc1nccs1,3.3,-0.5,6.7,0.3,3.5,.,.
CCC(C(=O)Nc1ccccc1N1CCCC1)c1cccc(Cl)c1 (stereo not drawn),.,-1.1,.,-1.4,2.7,.,.
O=C(CN1C(=O)c2ccccc2S1(=O)=O)NC1CCCC1,-3.7,-0.8,21.9*,-2.8,4.6,-1.2,1.7
CC1CCN(S(=O)(=O)c2ccc(NC(=O)Cn3nnc(-c4ccccc4F)n3)cc2)CC1,-0.6,0.9,19.7*,-1.7,-3.5,8.9,23.7*
O=C(NCc1ccccc1)c1ccc2nc(-c3ccco3)c(-c3ccco3)nc2c1,5.9,-4.4,21.8*,-9.7,26.7*,-10.0,24.5*
O=C1CC(C(=O)N2CCc3ccccc32)CN1c1ccc(F)cc1 (stereo not drawn),3.0,-1.6,0.8,-1.6,-1.3,.,.
COc1ccc(OCc2cc(C(=O)N[C@H]3CCCCNC3=O)no2)c(Cl)c1,1.1,-3.3,21.4*,-4.9,0.1,0.7,-0.1
CCN(CC)c1ccc(S(=O)(=O)N2CCOCC2)cc1NC(=O)COC(=O)C1=COCCO1,1.6,0.8,-1.1,2.5,2.5,.,.
Cc1cccc(N2CCN(C(=O)c3[nH]c(C(F)(F)F)nc3-c3ccccc3)CC2)c1C,5.6,-0.8,-1.1,1.8,0.4,.,.
O=C(CSc1nc2ccccc2s1)Nc1ccc2c(c1)oc1ccccc12,-0.9,-5.4,23.8*,-3.8,2.3,0.1,3.3
Cc1ccc(NS(=O)(=O)c2ccc(C(=O)NNC(=O)c3ccccc3O)cc2)cc1,-0.9,0.9,19.9*,0.7,-6.4,-16.1,9.4
Cc1c(Cl)cccc1N1C(=O)CC(Sc2ccccc2N)C1=O (stereo not drawn),0.6,-1.3,2.0,2.1,4.5,.,.
COC(=O)Nc1ccc(S(=O)(=O)NNC(=O)c2c(O)c3ccccc3[nH]c2=O)cc1,-1.6,0.0,23.6*,0.6,-1.1,-5.3,25.9*
Cn1nc(-c2ccc(C(=O)NC3CCCCC3)cc2)c2ccccc2c1=O,1.2,-0.2,9.3,-2.8,1.3,.,.
Cc1ccc(/C=C2\SC(=S)N(CCC(=O)NNC(=O)c3ccccc3O)C2=O)cc1,-1.9,-1.3,29.0*,2.0,0.8,-8.8,32.6*
CCOc1ccc(C(=O)Nc2nnc(S(=O)(=O)Nc3ccccc3C)s2)cc1,3.3,-1.5,-8.1,2.6,0.7,.,.
CCCCn1c(N)c(N(CC(C)C)C(=O)c2cnccn2)c(=O)[nH]c1=O,1.5,-0.4,-10.3,-1.6,-0.5,.,.
Cc1ccc(SCC(=O)OCc2csc(CC(=O)Nc3ccccc3C)n2)cc1C,1.8,-1.4,-7.8,-0.2,1.3,.,.
Cc1ccc(S(=O)(=O)N2CCC(C(=O)NNC(=O)c3ccccc3O)CC2)cc1C,2.6,0.1,41.3*,2.3,-2.6,3.0,32.4*
O=C(N/N=C/c1cc(Cl)cc([N+](=O)[O-])c1O)C1CC1,-4.5,-13.8,21.2*,-19.0,-3.8,-11.0,16.6
